# Laboratory results as given in PubChem BioAssay (Tox21).
# Values without a mark were called inactive. Inconclusive results are not listed. A call without a number means that no potency is given here. Activity calls are given as the source filed them. Unless noted, calls come from the whole dose curve; as a rule, active = well fitted curve in the direction sought with a large enough effect in the repeat runs; inconclusive = weak or mixed curves; inactive = no such curve, though single readings can be large; an effect the other way counts as inactive or inconclusive.
# Tests used:
# [1] = qHTS assay to identify small molecule antagonists of the glucocorticoid receptor (GR) signaling pathway - cell viability counter screen (AID 720693); note: nearly all actives have a fitted effect of over 55% in size
# [2] = qHTS assay for identifying genotoxic compounds that show differential cytotoxicity against isogenic chicken DT40 cell lines with known DNA damage response pathways - Rev3 mutant cell line (AID 743014); note: nearly all actives have a fitted effect of over 55% in size
# [3] = qHTS assay for identifying genotoxic compounds that show differential cytotoxicity against isogenic chicken DT40 cell lines with known DNA damage response pathways - Rad54/Ku70 mutant cell line (AID 743015); note: nearly all actives have a fitted effect of over 60% in size; note: potency is the fitted concentration of half-maximal effect
# [4] = qHTS assay to identify small molecule antagonists of the androgen receptor (AR) signaling pathway - cell viability counter screen (AID 743033; note: nearly all actives have a fitted effect of over 45% in size)
# [5] = target: Androgen receptor (Homo sapiens) (UniProt P10275); assay: qHTS assay to identify small molecule antagonists of the androgen receptor (AR) signaling pathway (AID 743035; active = well fitted inhibition curve with a large enough effect in the signal ratio in the repeat runs, not every such curve was filed as active; the % refers to the signal ratio)
# Sequence of Androgen receptor (Homo sapiens) (P10275 whole entry, looked up): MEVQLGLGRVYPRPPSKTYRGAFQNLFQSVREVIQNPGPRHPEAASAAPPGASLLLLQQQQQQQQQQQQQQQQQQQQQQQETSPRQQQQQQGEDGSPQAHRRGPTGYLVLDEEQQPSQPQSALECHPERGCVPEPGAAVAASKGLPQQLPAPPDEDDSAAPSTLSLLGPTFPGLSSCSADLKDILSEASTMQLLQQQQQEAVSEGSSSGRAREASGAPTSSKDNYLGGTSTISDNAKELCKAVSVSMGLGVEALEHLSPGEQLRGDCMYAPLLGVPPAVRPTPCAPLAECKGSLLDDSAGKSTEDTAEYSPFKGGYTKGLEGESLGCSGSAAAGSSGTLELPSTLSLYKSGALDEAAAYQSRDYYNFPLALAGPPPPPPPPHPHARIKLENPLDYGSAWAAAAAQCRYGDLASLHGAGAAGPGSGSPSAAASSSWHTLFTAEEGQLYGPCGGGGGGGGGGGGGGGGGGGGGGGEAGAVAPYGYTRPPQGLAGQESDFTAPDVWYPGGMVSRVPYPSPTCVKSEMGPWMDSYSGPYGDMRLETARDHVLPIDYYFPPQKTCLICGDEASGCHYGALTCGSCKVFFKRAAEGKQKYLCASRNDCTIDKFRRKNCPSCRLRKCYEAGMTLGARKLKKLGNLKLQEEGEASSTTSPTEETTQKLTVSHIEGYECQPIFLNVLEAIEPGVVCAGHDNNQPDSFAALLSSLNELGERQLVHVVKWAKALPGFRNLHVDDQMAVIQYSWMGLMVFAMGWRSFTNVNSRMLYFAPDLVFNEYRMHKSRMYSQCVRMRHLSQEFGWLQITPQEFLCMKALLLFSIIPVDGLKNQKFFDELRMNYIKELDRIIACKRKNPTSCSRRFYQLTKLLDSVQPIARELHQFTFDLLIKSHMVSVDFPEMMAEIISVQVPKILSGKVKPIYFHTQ
# Summary of the method: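 Beta-lactamase FRET read (2 h RT incubation with LiveBLAzer B/G) following 16 h of compound plus R1881 treatment of AR-UAS-bla HEK293 cells, which had been pre-incubated 4 h at 37C.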
# [6] = target: Androgen receptor (Homo sapiens) (UniProt P10275); assay: qHTS assay to identify small molecule agonists of the androgen receptor (AR) signaling pathway using the MDA cell line (AID 743040; note: nearly all actives have a fitted effect of over 20% in size)
# Summary of the method: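 Human breast carcinoma MDA-kb2 reporter cells (MMTV-luc, AR/GR elements) were treated for 16 h at 37C in 0% CO2 following a 5 h settling period. Signal was quantified by ONE-Glo luminescence.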
# [7] = target: Androgen receptor (Homo sapiens) (UniProt P10275); assay: qHTS assay to identify small molecule antagonists of the androgen receptor (AR) signaling pathway using the MDA cell line (AID 743042; note: nearly all actives have a fitted effect of over 55% in size)
# Summary of the method: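 MDA-kb2 breast carcinoma cells carrying MMTV-luciferase (AR/GR responsive) were co-treated with compounds and the agonist R1881 for 16 h at 37C. Inhibition read as ONE-Glo luminescence; CellTiter-Fluor fluorescence measured in parallel for cytotoxicity.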
# [8] = qHTS assay to identify small molecule antagonists of the thyroid receptor (TR) signaling pathway - cell viability counter screen (AID 743064); note: nearly all actives have a fitted effect of over 50% in size
# Summary of the method: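 Viability of T3-stimulated (1 nM final) GH3.TRE-Luc cells is measured by CellTiter-Fluor fluorescence after 23.5 h compound exposure at 37 °C plus 30 min reagent incubation.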
# [9] = qHTS assay for identifying genotoxic compounds that show differential cytotoxicity against isogenic chicken DT40 cell lines with known DNA damage response pathways - wild type cell line (AID 743012); note: nearly all actives have a fitted effect of over 60% in size; note: potency is the fitted concentration of half-maximal effect
# Summary of the method: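 First, wild type DT40 cells were plated at 300 per well and equilibrated about 0.5 h at 37 C/5% CO2. Next, compounds in DMSO were added and exposure lasted 40 h. Finally, CellTiter-Glo was added for 30 min at room temperature and luminescence recorded.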
# [10] = qHTS assay to identify small molecule antagonists of the androgen receptor (AR) signaling pathway using the MDA cell line - cell viability counter screen (AID 743041; note: nearly all actives have a fitted effect of over 45% in size)
# Summary of the method: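 Same-well cytotoxicity was assessed by CellTiter-Fluor in MDA-kb2 AR-luc cells after 16 h of compound treatment under R1881 agonism.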
smiles,measurement,setting,value
O=C[C@@H](O)[C@H](O)[C@H](O)CO,outcome,[1],inactive
same,Potency,[2],inactive
same,Potency,[3],inactive
same,outcome,[4],inactive
same,outcome,[5],inactive
same,outcome,[6],inactive
same,outcome,[7],inactive
same,Potency,[8],inactive
Clc1cc(Cl)c(Cl)c(Cl)c1Cl,outcome,[1],inactive
same,Potency,[9],inactive
same,Potency,[3],inactive
same,outcome,[4],inactive
same,outcome,[10],inactive
same,Potency,[8],inactive
O=C(O)Cc1ccccc1Oc1ccc(Cl)cc1Cl,outcome,[1],inactive
same,Potency,[9],inactive
same,Potency,[3],inactive
same,outcome,[10],inactive
NNC(=O)CCCCC(=O)NN,outcome,[1],inactive
same,Potency,[2],inactive
same,Potency,[3],inactive
same,outcome,[4],inactive
same,outcome,[10],inactive
same,Potency,[8],inactive
CCCCCCC(=O)c1ccccc1,outcome,[1],inactive
same,Potency,[9],inactive
same,outcome,[4],inactive
same,outcome,[10],inactive
CC(C)(C)C(=O)NCCCC(=O)O,outcome,[1],inactive
same,Potency,[9],inactive
same,Potency,[3],inactive
same,outcome,[4],inactive
same,outcome,[10],inactive
same,Potency,[8],inactive
CC(=O)Oc1ccc(C(C)=O)cc1,outcome,[1],inactive
same,Potency,[9],inactive
same,Potency,[3],inactive
same,outcome,[4],inactive
same,outcome,[10],inactive
same,Potency,[8],inactive
CCCCCCCCCCCCCCCCN(C)C,"viability change, negative = cytotoxic",[1],9.67% [at 7.04 µM]
same,"activity change, negative = cytotoxicity",[9],9.27% [at 8.52 µM]
same,"activity change, negative = cytotoxicity",[4],-5.02% [at 7.04 µM]
same,"activity change, negative = inhibition",[5],-9.68% [at 7.04 µM]
same,activity change,[6],0.294% [at 8.47 µM]
same,"viability change, negative = cytotoxic",[10],-2.54% [at 8.47 µM]
same,"activity change, negative = inhibition",[7],19.6% [at 8.47 µM]
same,"activity change, negative = cytotoxic",[8],0.507% [at 8.44 µM]
O=C(O)CCC(=O)Nc1ccc(S(=O)(=O)Nc2nccs2)cc1,outcome,[1],inactive
same,Potency,[9],inactive
same,Potency,[3],inactive
same,outcome,[10],inactive
same,Potency,[8],inactive
CCCCCCCCC1CO1 (stereo not given),outcome,[1],inactive
same,Potency,[2],inactive
same,Potency,[3],inactive
same,outcome,[4],inactive
same,outcome,[5],inactive
same,outcome,[6],inactive
same,outcome,[10],inactive
same,outcome,[7],inactive
same,Potency,[8],inactive
CN(C)CCc1c[nH]c2ccc(CS(=O)(=O)N3CCCC3)cc12,outcome,[1],inactive
same,Potency,[9],inactive
same,Potency,[3],inactive
same,outcome,[4],inactive
same,outcome,[10],inactive
same,Potency,[8],inactive
C[n+]1ccccc1/C=N/O,outcome,[1],inactive
same,Potency,[9],inactive
same,Potency,[3],inactive
same,outcome,[10],inactive
same,Potency,[8],inactive
O=C(c1ccccc1)c1cccc(O)c1,outcome,[1],inactive
same,Potency,[9],inactive
same,Potency,[3],inactive
same,outcome,[4],inactive
same,outcome,[7],inactive
same,Potency,[8],inactive
COc1ccc(Cl)cc1C,outcome,[1],inactive
same,Potency,[9],inactive
same,Potency,[3],inactive
same,outcome,[4],inactive
same,outcome,[10],inactive
same,Potency,[8],inactive
CC(C)(C)c1ccc(N)cc1,outcome,[1],inactive
same,Potency,[9],inactive
same,Potency,[3],inactive
same,outcome,[4],inactive
same,outcome,[10],inactive
same,Potency,[8],inactive
NS(=O)(=O)c1cc2c(cc1C(F)(F)F)NCNS2(=O)=O,outcome,[1],inactive
same,Potency,[9],inactive
same,Potency,[3],inactive
same,outcome,[10],inactive
same,Potency,[8],inactive
CN1C(CCl)Nc2cc(Cl)c(S(N)(=O)=O)cc2S1(=O)=O (stereo not given),outcome,[1],inactive
same,Potency,[9],26.6 µM (active)
same,Potency,[3],29.8 µM (active)
same,outcome,[10],inactive
